In PubChem BioAssay one finds viability increase and viability data, which are given here for 32 compounds.

Values without a mark were called inactive. Records with an inconclusive call do not appear. The source made the active and inactive calls.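 How the source made its calls, unless noted: active means cell viability at or below a set limit in both duplicate runs, the limit being the all-compound median minus 4 SD (cut at about 23% in these data, passing the limit was not always enough); inconclusive means no clear call, values can overlap the other calls; inactive means the rest.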

A short description of one experiment: viability gain of MRP-1-high H69AR cells under doxorubicin, pilot screen, MRP-1 activator project, CellTiter-Glo, duplicate (AID 807;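 active means viability increase at or above a cutoff of the median across tested compounds plus 3 SD, cut at about 8.5% in these data, passing the limit was not always enough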;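 further: compound pretreatment 18-22 h then 72 h combined with doxorubicin; 0% = doxorubicin alone and 100% = vehicle without doxorubicin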). The note with it: H69AR viability with doxorubicin, CellTiter-Glo luminescence; at 10 µM; active compounds read high. On the technique in general: ATP-based viability assays read luminescence as a measure of living cells.
`CCOc1ccc(-c2nc(CSCC(=O)N3CCN(c4cccc(OC)c4)CC3)c(C)o2)cc1`: the viability increase is -2.52%. Same read-out and setting: for `CCOC(=O)c1ccccc1NC1c2ccccc2C(=O)N1c1ccc(C)cn1` (stereo not drawn) the value was -2.23%; for `COc1ccc(N2CCN(C(=O)CCS(=O)(=O)c3cccc4nsnc34)CC2)cc1`, -2.63%.

In the case of `Cc1ccc(-c2nn(-c3ccccc3)cc2C2SCC(=O)N2Cc2ccccc2)o1` (stereo not drawn), the viability increase is -0.06%. The same measure, in the same setting: for `CCC(Sc1nc2c(cnn2-c2ccccc2)c(=O)[nH]1)C(=O)OC` (stereo not drawn) the value was -1.58%; for `COc1ccc(-c2nc(CS(=O)CC(=O)NCc3ccc4c(c3)OCO4)c(C)o2)cc1` (stereo not drawn), -1.69%; for `COc1cccc(CSc2nc3sc(C)c(C)c3c(=O)n2Cc2ccco2)c1`, 0.35%. On to `Cc1noc(/C=C/NCc2cccnc2)c1S(=O)(=O)N(C)CC(=O)N1CCc2ccccc21`, for which the viability increase is -3.19%.

For `COc1ccccc1N1CCN(C(=O)c2cc3c(-c4ccc(Cl)cc4)nn(C)c3s2)CC1`, the viability increase is -4.63%. The same measure, in the same setting: for `O=C(O)c1ccc(CSc2nnc(COc3ccc(Cl)cc3Cl)o2)cc1` the value was 2.94%. Same read-out and setting: then `N#CCCN1CCN(C(=S)c2ccc(-c3cccc(Cl)c3)o2)CC1`, with -0.32%; and `Oc1ccccc1C(=S)N1CCCCC1`, with -2.83%; and `Cc1ccc(-c2nc(CS(=O)CC(=O)NCc3ccc(Cl)cc3)c(C)o2)cc1` (stereo not drawn), with -2.83%.

As for `COc1ccc(-c2noc(-c3cc(C)cc(C)c3)n2)cc1OC`, the viability increase is 4.05%. Still for that read-out and setting: then `Cc1ccc(C)c(C(=O)Nc2c(C(N)=O)oc3ccccc23)c1`, with -3%; and `Clc1ccccc1-c1nnc2sc(-c3ccncc3)nn12`, with -3.61%.

The nature of a further experiment: growth suppression of beta-catenin knockout HCT116, pilot screen, human colon tumor cells (AID 823).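 Further: 0% = wells killed by 20 µM Hyamine and 100% = untreated DMSO cell wells.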 To be noted: CellTiter-Glo, 60 h, at 10 µM, active compounds read low.
In the case of `Brc1ccc(Oc2nnnn2-c2ccccc2)cc1`, the viability is 95.3%. The same measure, in the same setting: for `CCC(C)(C(=O)NC1CCCC1)N(C(=O)CNC(C)=O)c1ccc(C)cc1` (stereo not drawn) the value was 94.2%; for `Cn1c(SCc2ccccc2Cl)nnc1-c1cnccn1`, 103%; for `O=c1c2ccccc2nc(N2CCN(c3ccccc3)CC2)n1Cc1ccccc1`, 66.3%.

Turning to `COc1cc(OC)c(NC(=O)CS(=O)(=O)Cc2nc(-c3ccc(C)cc3)oc2C)cc1Cl`, the viability is 85.5%. Same read-out and setting: then `Clc1ccc(Cc2nnc(-c3cccs3)o2)cc1`, with 106%. The same measure, in the same setting: for `CCOC(=O)c1ccc(NC(=O)c2cc3ccccc3o2)cc1` the value was 86.2%; for `C=CCNc1ncnc2c1cnn2-c1ccc(Cl)cc1`, 106%; for `O=C1C2CCCN2C(c2ccc(F)cc2)N1c1ccc(Cl)cc1` (stereo not drawn), 76.5%. Still for that read-out and setting: for `CCOc1ccc(NC(=O)C2CSC(c3ccncc3)=N2)cc1` (stereo not drawn) the value was 98.3%; for `O=C(NCc1ccc2c(c1)OCO2)c1nnc(Cc2ccc(F)cc2)o1`, 105%; for `CCCc1nnc(NC(=O)c2ccncc2)s1`, 103%.

Consider `COC(=O)c1ccc2c(c1)N(Cc1ccccc1F)C(=O)c1ccccc1S2=O` (stereo not drawn), for which the viability is 75.9%.

Consider `CCOc1ccccc1C(=O)Nc1ccc2nc(N3CCN(c4ncccn4)CC3)cc(C)c2c1`, for which the viability is 4.33% (active). On the same count and under the same terms, then `C(#Cc1ccccc1)CN1CCN(c2ccccn2)CC1`, with 98.3%; and `CC1CCN(c2nc3c(c(=O)[nH]c(=O)n3C)n2CCCc2ccccc2)CC1`, with 79.9%. On the same count and under the same terms, then `CCOc1ccc(-c2nc(CSCC(=O)N3CCN(c4cccc(OC)c4)CC3)c(C)o2)cc1`, with 34%; and `CCOC(=O)c1ccccc1NC1c2ccccc2C(=O)N1c1ccc(C)cn1` (stereo not drawn), with 72.9%; and `COc1ccc(N2CCN(C(=O)CCS(=O)(=O)c3cccc4nsnc34)CC2)cc1`, with 95.7%.

As for `Cc1ccc(-c2nn(-c3ccccc3)cc2C2SCC(=O)N2Cc2ccccc2)o1` (stereo not drawn), the viability is 74.2%. Same read-out and setting: then `CCC(Sc1nc2c(cnn2-c2ccccc2)c(=O)[nH]1)C(=O)OC` (stereo not drawn), with 91.8%; and `COc1ccc(-c2nc(CS(=O)CC(=O)NCc3ccc4c(c3)OCO4)c(C)o2)cc1` (stereo not drawn), with 94.7%. Consider `COc1cccc(CSc2nc3sc(C)c(C)c3c(=O)n2Cc2ccco2)c1`, for which the viability is 95.7%.

With `Cc1noc(/C=C/NCc2cccnc2)c1S(=O)(=O)N(C)CC(=O)N1CCc2ccccc21`, the viability is 91.2%. Take `COc1ccccc1N1CCN(C(=O)c2cc3c(-c4ccc(Cl)cc4)nn(C)c3s2)CC1`: the viability was 60.8%.

In the case of `O=C(O)c1ccc(CSc2nnc(COc3ccc(Cl)cc3Cl)o2)cc1`, the viability was 103%. Consider `N#CCCN1CCN(C(=S)c2ccc(-c3cccc(Cl)c3)o2)CC1`, for which the viability is 76.9%. Still for that read-out and setting: for `Oc1ccccc1C(=S)N1CCCCC1` the value was 94.7%; for `Cc1ccc(-c2nc(CS(=O)CC(=O)NCc3ccc(Cl)cc3)c(C)o2)cc1` (stereo not drawn), 73.5%. Still for that read-out and setting: then `COc1ccc(-c2noc(-c3cc(C)cc(C)c3)n2)cc1OC`, with 100%; and `Cc1ccc(C)c(C(=O)Nc2c(C(N)=O)oc3ccccc23)c1`, with 94.2%; and `Clc1ccccc1-c1nnc2sc(-c3ccncc3)nn12`, with 106%.

In general, viability refers to a read-out of living cells in per cent, often relative to untreated cells.
